In the library only some 21% were active in any assay of this set; here they are far more common.
DT40 TDP1 no CPT: qHTS for Inhibitors of human tyrosyl-DNA phosphodiesterase 1 (TDP1): qHTS in cells in absence of CPT; DT40 Tdp1-/- hTDP1 cells, no CPT, ATP luminescence, 48 h; Potency, µM (titrated, usually from 46.2 µM), for inactives: top-dose activity change, negative = growth inhibition, actives largely listed as inhibitors; hit rate 15% among 420,000; note: potency is the fitted concentration of half-maximal effect; % is set by controls: 0 for no effect and ±100 for the full control effect; nearly all actives have a fitted effect of over 55% in size
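Seeded 400 DT40-hTDP1 cells/well (vehicle DMSO, no 20 nM CPT); pinned compounds; ≥48 hr at 37 °C; CellTiter-Glo luminescence as viability measure.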
DT40 TDP1 CPT: growth inhibition of DT40 Tdp1-/-;hTDP1 cells with camptothecin (screen for TDP1 inhibitors); chicken DT40 Tdp1-/-;hTDP1 cells + 20 nM CPT, ATP luminescence, 48 h; Potency, µM (highest dose often 46.2 µM), inactives show top-dose activity change, negative = growth inhibition, usual class: inhibitors; hit rate 12% among 420,000; AID 686979; note: potency is the fitted concentration of half-maximal effect; % is set by controls: 0 for no effect and ±100 for the full control effect; nearly all actives have a fitted effect of over 55% in size
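Cell growth measured by CellTiter-Glo luminescence after a minimum 48 h, 37 C compound exposure with 20 nM CPT in Tdp1-knockout DT40 cells stably expressing hTDP1, seeded 400/well; qHTS titration format.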
ClpP mod: qHTS Assay for Activators of ClpP | AID 651965, 2013 | purified B. subtilis ClpP, FRET peptide cleavage, 20 min | hit rate 1.9% among 340,000 | Potency, µM (series often up to 57.5 µM), for the others: at the top dose activity change, negative = active; active = well fitted falling curve with a large enough effect; inconclusive = small, poorly fitted or top-dose-only effect; inactive = no such curve, though single readings can be large or run the other way; note: potency is the fitted concentration of half-maximal effect; the source files actives as falling curves though it sought activators and does not explain the sign; nearly all actives have a fitted effect of over 65% in size
Target sequence (P80244 whole entry, looked up): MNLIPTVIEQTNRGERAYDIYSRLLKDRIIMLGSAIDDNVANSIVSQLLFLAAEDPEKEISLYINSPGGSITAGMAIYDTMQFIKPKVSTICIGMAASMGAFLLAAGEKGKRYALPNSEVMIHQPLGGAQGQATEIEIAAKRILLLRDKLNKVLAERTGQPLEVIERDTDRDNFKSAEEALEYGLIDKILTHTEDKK
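ClpP 10 microg/mL final, pH 8 Tris/KCl buffer with BSA, glycerol, Tween-20; compound pinned in; FRET-FV substrate; RT 20 min; Ex320/Em430; ΔFRET vs ADEP 5.8 microM, DMSO, no enzyme.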
DRD3 antagonist: antagonists of human D3 dopamine receptor | P35462 | max response, negative = inhibition, % | hit rate 2.5% among 360,000 | D3R cells, DiscoveRx beta-arrestin luminescence, antagonist mode; stronger effect = lower value; in the data active = max response below about -50%; inconclusive = no clear call, values can overlap the other calls; note: % is set by controls: 0 for no effect and ±100 for the full control effect
Target sequence (P35462 whole entry, looked up): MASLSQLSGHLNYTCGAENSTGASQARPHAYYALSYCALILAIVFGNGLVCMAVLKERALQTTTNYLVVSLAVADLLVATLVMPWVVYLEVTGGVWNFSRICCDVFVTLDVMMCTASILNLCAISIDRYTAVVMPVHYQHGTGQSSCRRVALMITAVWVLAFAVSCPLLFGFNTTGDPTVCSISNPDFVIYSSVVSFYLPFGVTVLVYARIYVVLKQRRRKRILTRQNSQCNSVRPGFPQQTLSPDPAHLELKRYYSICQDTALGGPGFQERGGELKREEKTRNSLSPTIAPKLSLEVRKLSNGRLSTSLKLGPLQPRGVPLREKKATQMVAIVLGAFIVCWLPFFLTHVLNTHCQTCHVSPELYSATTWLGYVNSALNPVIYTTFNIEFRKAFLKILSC
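Cells plated overnight at 1500 cells/well, then exposed to library compounds with dopamine controls for 90 minutes at 37 degrees C. DiscoveRx reagent added for 30–60 minutes at room temperature; luminescence read, quantitative HTS format.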
IL1B secr inh: inflammasome signaling inhibition, IL-1 beta readout; THP-1 LPS/ATP IL-1B secretion, AlphaLISA, 16 h; stronger effect = lower value; activity change, % at 57.5 µM; hit rate 4.7% among 360,000; in the data active = activity change below about -50%; inconclusive = mostly about -30% to -49%; note: % is set by controls: 0 for no effect and ±100 for the full control effect
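THP-1 cells pretreated 1 hr with compounds (up to 57.5 uM final), then stimulated with LPS (250 ng/mL final) plus ATP (1.25 mM final); secreted IL-1B measured by AlphaLISA after 16 hr, decreased signal indicating inhibition.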
DRD3 agonist: D3 dopamine receptor (human) agonism. P35462. D3R DiscoveRx beta-arrestin cells, luminescence, 90 min. max activation, %. hit rate 0.58% among 410,000. AID 652048; in the data active = max activation above about 30%; note: 0% is about no effect
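Agonist-mode cell screen: cells plated at 1500/well and incubated overnight at 37 °C, then exposed to library compounds for 90 min at 37 °C. Detection reagent was added for 30–60 min at room temperature, and luminescence was read.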
* marks the source's active call; other numbers are inactive results; ? = inconclusive; . = not tested or not shown; [ ] = dose if it differs, or a comment. Unless noted, calls come from the whole dose curve; as a rule, active = well fitted inhibition curve with a large enough effect; inconclusive = small, poorly fitted or top-dose-only effect; inactive = flat fitted curve, though single readings scatter.

SMILES	DT40 TDP1 no CPT	DT40 TDP1 CPT	ClpP mod	DRD3 antagonist	IL1B secr inh	DRD3 agonist
O=C(Nc1ccc(F)c(Cl)c1)c1cc(C2CCCN(C(=O)C3CC3)C2)on1 (configuration not stated)	?	?	-3%	12	-16	4
CCC1=C2CC[C@H]3C(=O)N(C)C(=O)[C@H]3[C@H]2[C@@]2(Cc3ccccc3)C(=NCCOC)OC(=O)N2C1=O	-2%	6%	-2%	4	33	38*
CC1CCN(S(=O)(=O)c2ccc3c(c2)N(CC(=O)NCc2ccccc2)C(=O)CO3)CC1	.	.	-2%	.	.	-8
CC(NC(=O)c1cc(COc2ccc3ncccc3c2)on1)c1ccc(F)cc1 (configuration not stated)	3.7µM*	6.5µM*	-3%	22	-16	7
COc1ccc(OC)c(N2C(=O)CC(Cc3cc(C)cc(C)c3)C2=O)c1 (configuration not stated)	-9%	?	2%	-192*	-30	-12
CC1CCN(c2nc3nonc3nc2Nc2ccc(F)cc2)CC1	?	13%	.	2	-76*	1
COc1cc(C)c(CN2CCOc3ccc(C(O)c4cccnc4)cc3C2)cc1C (configuration not stated)	18µM*	-5%[9.04 µM]	.	.	.	.
CCCCCCCCC(=O)N/N=C(\C)c1ccc(O)cc1O	?	?	32µM*	4	49	6
COc1cc(NC(=O)c2ccccc2)c(OC)cc1NC(=O)CN1CCCCC1	20µM*	?	-2%	-12	?	-3
Cc1nc(N2CCCCC2)c2c(C)c(C(=O)Nc3ccccc3C(F)(F)F)sc2n1	2.9µM*	2.1µM*	.	8	-16	17
C[C@@H]1CN([C@H](C)CO)C(=O)c2cc(NS(=O)(=O)c3cn(C)cn3)ccc2O[C@@H]1CN(C)S(C)(=O)=O	-8%	-6%	-6%	-7	6	-10
Cc1cccc(NC(=O)CSc2nc3ccc(NC(=O)c4ccco4)cc3s2)c1	2.6µM*	10µM*	97%	.	.	7
O=C(c1c(O)c2ccc(Cl)cc2[nH]c1=O)C1CC1	2%	9%	.	.	.	.
CCOc1ccc(CCN2CN(C3CCCCC3)CNC2=S)cc1OCC	18µM*	?	1%	-3	22	11
CCCCN(CCCC)Cc1cc(=O)oc2cc(OC)ccc12	?	?	5%	0	48	-21
CCN(C[C@H]1N[C@@](C)(C(=O)OC)[C@H]2C(=O)N(Cc3ccccc3)C(=O)[C@@H]12)C(=O)Nc1ccc(Cl)cc1	?	?	2%	8	109	6
Cc1ccc(C2C3=C(CC(C)(C)CC3=O)Nc3n[nH]c(C)c32)cc1 (configuration not stated)	-1%	1%	25µM*	-23	-4	0
Cc1ccc(S(=O)(=O)c2cn(C)c3cc(N4CCCC4)c(F)cc3c2=O)c(C)c1	23µM*	?	28µM*	.	.	-13
COc1ccc(CCNC(=O)c2ccc3c(=O)n(Cc4ccco4)c(=S)[nH]c3c2)cc1OC	?	-12%	1%	4	4	-2
COc1cccc(Nc2ncc3nc(-c4cc(F)cc(F)c4)c(=O)n(CCC#N)c3n2)c1	16µM*	12µM*	.	.	.	.
O=C(Nc1c(C(=O)N2CCN(c3ccccc3)CC2)oc2ccccc12)c1ccc(Br)o1	21µM*	23µM*	-11%	.	.	-3
COc1ccc(/C=C/c2cc[n+](C(=O)Cc3ccccc3)cc2)cc1	2.3µM*	3.3µM*	.	-5	-108*	-10
COc1nc(-c2ccccc2)ccc1-c1noc(-c2ccco2)n1	0%	-14%	32µM*	24	-13	-1
COc1cccc(-c2nn(-c3ccc(C)cc3)cc2C(=O)NCC2CCCO2)c1 (configuration not stated)	?	?	-26%	-23	-16	-22
CN(C)c1nnnn1-c1ccc(OC(F)(F)F)cc1	-10%	-1%	.	-10	0	-11
SMILES	DT40 TDP1 no CPT	DT40 TDP1 CPT	ClpP mod	DRD3 antagonist	IL1B secr inh	DRD3 agonist
COCCC(=O)N1CCC(Oc2ccc(C(=O)N(C)CCCC3CCCC3)cc2)CC1	?	?	-2%	?	-30	3
COc1ccc(CCNC(=O)C2CCCN(S(=O)(=O)c3ccc4c(c3)oc(=O)n4C)C2)cc1OC (configuration not stated)	?	-28%	-1%	.	.	10
CC(Oc1ccccc1)C(=O)N[C@@H]1C(=O)N2C(C(=O)OCC3CCCCC3)C(C)(C)S[C@H]12 (some centres not stated)	-11%	-7%	-2%	.	.	.
CCn1nc(-c2ccccc2)c(-c2ccccc2)c(C(=O)Nc2ccccc2C#N)c1=O	12µM*	18µM*	0%	.	.	13
C[C@H]1CN([C@@H](C)CO)S(=O)(=O)c2ccc(Br)cc2O[C@@H]1CN(C)S(=O)(=O)c1ccccc1	?	?	-1%	1	-19	0
O=c1[nH]c(-c2ccccc2)cs1	-21%	-30%	-5%	-6	16	-7
Cc1ccc2nc(NC(=O)C3=NN(c4ccccc4)C(=O)CC3)sc2c1	-13%	-10%	-3%	28	-18	9
CC(=O)NNC(=S)Nc1cc(S(=O)(=O)N(C)C)ccc1C	?	-2%	1%	-26	10	-4
O=C(NCc1ccccn1)Nc1cccc(Cl)c1Cl	14%	0%	0%	-3	?	-2
